From PubChem BioAssay AID504929 (The Scripps Research Institute Molecular Screening Center, 2011)
The source made the active and inactive calls. How the calls were made is not given here.

Test: AlphaScreen signal with amyloid beta 1-40, late-stage follow-up, counter-screen for Wee1 degradation inhibitor project, biochemical, amplified proximity luminescence (AID 504929)
Details: Abeta1-40 counterscreen, concentration not given here

| SMILES | signal |
| --- | --- |
| c1ccc2[nH]c(CNc3nc(N4CCOCC4)nc4c3ncn4-c3ccsc3)nc2c1 | 75% (active) |
| O=[N+]([O-])c1cccc2[nH]c(CNc3nc(N4CCOCC4)nc4c3ncn4-c3ccsc3)nc12 | 60% (active) |
